Values joined by “and” are separate entries in the source; they are usually repeats but may differ in a detail not shown here. Identical values can stand only once. This is part of a sample that, as a whole, favours compounds with a hit. Of some 83,000 tested, about 20% had one in any assay.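 Growth was measured after 48 h exposure to one concentration of compound in 96-well plates. Values under 10 count as active.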 Active and inactive are the calls of the source.
Each compound was assayed on HL-60(TB) leukemia (assay: NCI-60 one-dose screen, 48 h (100 = growth as untreated, 0 = no growth, -100 = all killed)). Details: 10 µM unless noted.

Structure (SMILES)	growth
O=S(=O)(c1ccc(N/N=C\c2ccccc2)cc1)c1ccc(N/N=C/c2ccccc2)cc1	94.8% (inactive)
CCOP(C)(=O)/C(Cc1ccc(OC)c(OC)c1)=N\O (stereo not given)	98.1% (inactive)
O=c1c2ccccc2c2nccn2c2cc(Cl)ccc12	30.3% (inactive)
C=C(c1ccc(C(=O)O)cc1)c1cc2c(cc1C)C(C)(C)CCC2(C)C	59.3% (inactive) and 74.6% (inactive)
CCc1n(Cc2ccc3ccccc3c2)cc[n+]1Cc1ccc2ccccc2c1	-54% (active)
COc1ccc2c(c1)[n+](=O)c(/C=C/C(=O)c1cc(OC)c(OC)c(OC)c1)c(C)n2[O-]	-49.1% (active)
COc1nccc2cc3c(=O)n4c(cc5ccccc54)c(=O)n3c12	93.5% (inactive)
COc1cccc2nc(Nc3cccc(NC(=O)c4cc(N5CCOCC5)cc(C(F)(F)F)c4)c3)ccc12	93.5% (inactive)
O=C(CC(O)c1ccccc1)Nc1ccccn1 (stereo not given)	97.3% (inactive)
CCCCN(CCCC)CC(C)(C)C(O)c1ccc(OC)c2ccccc12 (stereo not given)	56.3% (inactive)
CCN(CC)CCNC(=O)c1c(C)[nH]c(/C=C2\C(=O)Nc3cc(NC(=O)NC(=O)c4ccc(OC)cc4F)ccc32)c1C	95.9% (inactive)
COc1ccc(-c2nsc3c2NC(=O)CC3c2ccc(Cl)cc2)cc1 (stereo not given)	80.1% (inactive)
COc1cc(/C=N/NC(=O)c2cnn3c2NC(c2ccccc2)C3)ccc1OC1CCCC1 (stereo not given)	40.8% (inactive)
Cc1ccc(/C=N/NC(N)=S)s1	101% (inactive)
C#CCn1c(-c2cccc(OCCCCl)c2)nc2c1c(=O)n(C)c(=O)n2C	-15.7% (active)
O=S(=O)(NCCNc1nccc(-c2c(-c3cccc(F)c3)nc3occn23)n1)c1cccc2ccccc12	51.9% (inactive)
COc1cc(/C=C\c2cc(/C=C\c3ccc(O)c(OC)c3)n(C(=O)CNc3ccccc3OC)n2)ccc1O	25.5% (inactive)
O=C(Nc1cccc(Cl)c1)Nc1cc(C(F)(F)F)ccc1Cl	-6.22% (active)
CCN1C(=O)N(CC)C2C1NN=c1s/c(=C3\C(=O)N(C(C)C)c4ccccc43)c(=O)n12 (stereo not given)	-22.6% (active)
CC(C)Cc1ccc(C(C)C(=O)NCc2c[nH]c3ccc(Cl)cc23)cc1 (stereo not given)	87.6% (inactive)
O=C(NCCNc1nccc(-c2c(-c3cccc(O)c3)nc3sccn23)n1)c1cccc(C(F)(F)F)c1	95.5% (inactive)
Cc1ccc(C(=O)N2C/C(=C/c3ccccc3)C(=O)/C(=C/c3ccccc3)C2)cc1	73.7% (inactive)
CCNCCCn1c2c(c3ccc(F)cc3c1=O)C(=O)c1cc(OC)cnc1-2	-25.5% (active)
CCC(/C=C\C(C)=O)CC	104% (inactive)
Cc1ccc(N2CCN(C(C)C(N)=O)CC2)cc1 (stereo not given)	158% (inactive)
